Source: PubChem
RBX1-CUL1 inh = blocks human RBX1-Cullin-1 di-ubiquitin formation. P62877+Q13616. in vitro K48 di-Ub FRET, acceptor:donor ratio, 45 min. inhibition, % at 10 µM. 0.6% of 140,000 active; in the data active = inhibition above about 25%
A number is an active result; - = inactive. The sample as a whole holds a higher share of hits than the screen did.

SMILES | RBX1-CUL1 inh
Cc1nc(N2CCN(CCO)CC2)nc2c1C(=O)CC(c1ccc(Cl)cc1)C2 (centres undefined) | -
CCN(CC)C(=O)CSc1nnc(-c2ccc(NC(C)=O)cc2)n1C | -
N#Cc1ccc(/C=C/c2cn3cc(I)ccc3n2)cc1 | -
C=CCn1c(Sc2nc3c(C(=O)OCC)nnn3c3ccccc23)nnc1-c1ccccc1 | -
N#CC(C=Nc1ccc(Cl)c(Cl)c1)c1nc(-c2cc3c(ccc4ccccc43)oc2=O)cs1 (centres undefined) | -
CCOc1ccccc1CNc1ccc(N2CCOCC2)cc1 | -
CC(=O)Oc1ccc(O)c2c1C(=O)C=CC2=O | 105.0
O=C1CSC2(C(=O)Nc3ccccc32)N1c1ccc(Br)cc1 (centres undefined) | -
O=C1OC2(CCCC2)OC(=O)C1=Cc1ccc(Nc2ccc(F)cc2)o1 | -
CCOc1ccccc1NC(=O)C1CC1(c1ccc(C)cc1)c1ccc(C)cc1 (centres undefined) | -
O=C(O)c1ccc(/C=C2\SC(=S)N(NC(=O)c3ccccc3)C2=O)cc1 | -
COc1ccc(CC2(CO)CCN(Cc3ccc(C)s3)CC2)cc1 | -
CC(=O)Oc1cccc(/C=C2/C(=O)NN(c3cccc(Cl)c3)C2=O)c1 | 26
CC(/C=C1\SC(=S)N(c2ccc(C(=O)O)cc2)C1=O)=C\c1ccccc1 | 106
O=c1/c(=C/c2ccccc2O)sc2n1C(c1cccs1)C1=C(N=2)c2ccccc2CC1 (centres undefined) | -
CCCC1=NN2C(=N)/C(=C/c3ccc(-c4cccc(C(=O)O)c4)o3)C(=O)N=C2S1 | -
CCc1noc(C)c1C(=O)Nc1sc(C)c(CC)c1C(=O)OC | -
O=C1NN(c2ccccc2)C(=O)/C1=C/c1cccc(OCCCOc2ccc(Cl)cc2)c1 | -
CC(/C=C1\SC(=S)N(CC(=O)O)C1=O)=C\c1ccccc1 | -
CC(=O)c1cc2c3c(c1)C1C=CCC1C(c1ccc([N+](=O)[O-])cc1)N3CC1CC=CC21 (centres undefined) | -
Cn1c(CN2CCC(N3CCCC(C(=O)NC4CC4)C3)CC2)nc2ccccc21 (centres undefined) | -
COc1ccc(OC)c(NS(=O)(=O)c2cccc3cccnc23)c1 | -
O=C1CC2(CCCCC2)c2sc([N+](=O)[O-])cc21 | -
CC(=O)c1ccc2c(c1)C1C=CCC1C(c1cccc(Cl)c1Cl)N2 (centres undefined) | -
CCOC(=O)c1c(C)n(-c2ccccc2)c2ccc(OC(=O)c3ccccc3Cl)cc12 | -
SMILES | RBX1-CUL1 inh
O=C(CN1C(=O)S/C(=C\c2cc(Cl)cc(Br)c2O)C1=O)Nc1ccccc1F | 25.5
CN1C(=O)C(=NCCc2ccccc2)C2c3ccccc3C(=O)c3cccc1c32 (centres undefined) | 36.2
COc1ccc(CC(=O)NCc2nc(-c3ccc(NC(=O)Cc4ccccc4)cc3)oc2C)cc1 | -
CC1N=C2C=CC=CN2C(=O)C1=NC(=O)c1ccccc1Cl (centres undefined) | -
O=C1NC(=S)S/C1=C/c1c(Cl)cc(Cl)c(O)c1Cl | 28
CC(=O)Nc1ccc(OC(=O)c2ccccc2Br)cc1 | -
Cc1ccc(NC(=O)C2CCN(C(=O)c3ccccc3F)CC2)cc1C | -
O=C(NC(=S)Nc1ccccc1N1CCOCC1)C12CC3CC(CC(C3)C1)C2 | -
Cc1sc2nc(-c3ccc(-c4ccc(C(=O)O)cc4)o3)[nH]c(=O)c2c1C | -
CC1=NC(=O)C(C(=O)/C=C/c2ccc3c(c2)OCO3)=C(C)C1 | -
CC(C)c1cc(C(N)=O)c(NC(=O)/C(=C/c2ccccc2)c2ccccc2)s1 | -
CN(C)c1ccc(/C=C2\C(=O)NN(c3ccccc3)C2=O)cc1Br | -
CC(=O)N1c2ccccc2-[n+]2ccsc2CC1C (centres undefined) | -
O=[N+]([O-])c1sccc1-c1ccsc1 | 29
N#Cc1ccccc1CN1C(=O)S/C(=C\c2ccc(-c3ccc(C(=O)O)c(Cl)c3)o2)C1=O | -
CNS(=O)(=O)c1ccc(OC)c(C(=O)NC2CCCC2)c1 | -
O=[N+]([O-])c1ccc(C2C3CC=CC3c3c4c(cc5ccccc35)C3C=CCC3CN42)cc1 (centres undefined) | -
COc1ccc(NCC(O)CN2c3ccccc3Sc3ccccc32)cc1 (centres undefined) | -
C=CCOc1cc(N(CC)CC)ccc1/C=C1\C(=O)NN(c2ccc(Cl)c(Cl)c2)C1=O | -
COc1ccc(/C=c2/sc3n(c2=O)C(c2cccc(F)c2)C2=C(N=3)c3ccccc3CC2)cc1OC (centres undefined) | -
CC1(C)OC(=O)C(=Cc2ccc(Nc3cc(C(F)(F)F)cc(C(F)(F)F)c3)o2)C(=O)O1 | 88
CC1=Nc2nc(SCc3ccccc3)nn2C(c2cccnc2)C1C(=O)Nc1ccccc1C (centres undefined) | -
CCOC(=O)C1(Cc2ccccc2Cl)CCN(Cc2cc(C)[nH]n2)CC1 | -
CC(=O)Oc1ccc(OC(C)=O)c2c1C1CCCCC1=C1CCCCC12 (centres undefined) | -
Cc1nnsc1C(=O)N1CCc2[nH]nc(CC3CCCCC3)c2C1 | -
SMILES | RBX1-CUL1 inh
C(=C\c1cccs1)/c1ccncc1 | -
Cc1cc(C)cc(NC(=O)N2CCN(c3nsc4ccccc34)CC2)c1 | -
Nc1c(Br)ccc2nsnc12 | 104
Cc1ccc(N2C(=O)/C(=C/c3ccc(C(=O)O)cc3)SC2=S)cc1C | -
Cc1ccccc1N1C(=O)C(=Cc2ccc(N(C)C)cc2)C(=O)N(c2ccccc2C)C1=O | -
CCN(CC)c1ccc(/C=C2\SC(=S)N(N)C2=O)cc1 | 55
COC(=O)c1cc(NC(=O)Cc2cccs2)cc(C(=O)OC)c1 | 56.2
O=C(O)c1cc2c3c(c1)C1C=CCC1C(c1ccccc1Cl)N3CC1CC=CC21 (centres undefined) | 101
Cc1c(Cl)c(C(F)(F)F)nn1CC(=O)OC(C)C | -
O=C1NC(=S)S/C1=C/c1ccccn1 | -
O=c1/c(=C\c2cc(Cl)ccc2O)sc2n1C(c1ccccc1)C1=C(N=2)c2ccccc2CC1 (centres undefined) | -
Cc1ccc(C2c3c(n[nH]c3C)OC(=N)C2C#N)o1 (centres undefined) | -
COc1ccc(-c2c(C)sc(=NC(=O)c3ccccc3)n2CCc2ccccc2)cc1 | -
Cc1cc(/C=C2\SC(=Nc3ccc(F)cc3)NC2=O)c(C)n1-c1ccc(S(N)(=O)=O)cc1 | -
O=C1OC2(CCCCC2)OC(=O)C1=Cc1ccc(Nc2ccc(F)cc2)o1 | -
CC(C)CN1CCC(C2CCN(Cc3cc(C#CCO)cs3)C2)CC1 (centres undefined) | -
CCOC(=O)c1ccc(NC(=O)CN2C(=O)S/C(=C/C(C)=C/c3ccccc3)C2=O)cc1 | -
CCC1CN(CC(=O)NCCc2cccnc2)Cc2cc(OC)ccc2O1 (centres undefined) | -
O=C(O)c1ccc(N2N=C(c3ccccc3)/C(=C/c3ccccc3)C2=O)cc1 | -
CCc1ccc(N2C(=O)/C(=C/c3cccn3C(C)(C)C)C(=O)NC2=S)cc1 | -
COc1ccccc1/C=C1\C(=O)NN(c2cccc(Cl)c2)C1=O | -
O=C1C=CC2=C(c3ccccc3C(=O)O)C3C=CC(=O)C(Br)C3OC2=C1Br (centres undefined) | 113
Cc1cc([N+](=O)[O-])cc(C(C)(C)C)c1O | -
Cc1nc(C(=O)N2CCC(C3(Cc4cccc(F)c4)NC(=O)N(CC(C)C)C3=O)CC2)cs1 (centres undefined) | -
Cc1ccc(C2C(C#N)C(=N)SC(=N)C2C#N)o1 (centres undefined) | 40
O=C(NC(=S)Nc1ccc(S(=O)(=O)N2CCCC2)cc1)c1sc2ccccc2c1Cl | -
CCOC1c2cc3ccc(Cl)cc3nc2Sc2ncnn21 (centres undefined) | -
COc1cc(C(=O)O)ccc1OC(=O)c1ccccc1OC(C)=O | -
CC1=NN(c2ccccc2)C(=O)C1c1ccccc1 (centres undefined) | -
CCOc1c(/C=C(\C#N)C(N)=O)c2ccccc2n1CC | -
